High-throughput results from PubChem.
KB-3-1 cytotox: kills parental KB-3-1 adenocarcinoma cells | hit rate 1.4% among 400,000 | Potency, µM (series often up to 46.1 µM), actives largely listed as cytotoxic | KB-3-1 viability, CellTiter-Glo ATP luminescence, 72 h; also: nearly all actives have a fitted effect of over 60% in size
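Parental KB-3-1 adenocarcinoma cells in phenol-red-free DMEM with 10% FBS were pin-treated with compounds at several concentrations, incubated 72 h at 37 °C, and viability read by CellTiter-Glo luminescence; concentration-effect curves were fitted after normalization.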
HT1080 IDH1KD tx: kills HT-1080 cells with IDH1 knockdown | Potency, µM (series often up to 46.1 µM), usual class: cytotoxic | HT-1080 IDH1 knockdown viability, ATP luminescence, 48 h | hit rate 2% among 360,000
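After a 2 h attachment period, IDH1KD HT-1080 cells took pin-transferred compound for 48 h at 37 °C; ATP-based luminescence after 10 min room-temperature reagent incubation reported viability.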
HT1080NT lethal: kills 2HG-producing HT-1080-NT fibrosarcoma cells; HT-1080-NT fibrosarcoma viability, CellTiter-Glo ATP luminescence, 48 h; Potency, µM (series often up to 46.1 µM), usual class: cytotoxic; hit rate 1.6% among 360,000; AID 686970;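 also: NT is the 2HG producing partner of a matched IDH1 knockdown line; nearly all actives have a fitted effect of over 55% in size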
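HT-1080-NT fibrosarcoma cells (2HG-overproducing), 750 cells/well in RPMI with 5% FBS, dosed after 2 h and incubated 48 h at 37C. CellTiter-Glo luminescence normalized to DMSO and no-cell wells; concentration-response curves fitted and classed.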
TDP1 cell noCPT: qHTS for Inhibitors of human tyrosyl-DNA phosphodiesterase 1 (TDP1): qHTS in cells in absence of CPT; DT40 Tdp1-/- hTDP1 cells, no CPT, ATP luminescence, 48 h; Potency, µM (doses to about 46.2 µM), most hits filed as inhibitors; hit rate 15% among 420,000; also: nearly all actives have a fitted effect of over 55% in size
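Camptothecin absent (DMSO only). Human TDP1-complemented DT40 knockout cells, 400 cells/well, 37 °C for minimum 48 hr; ATP measured via CellTiter-Glo, 30 min dark incubation, luminescence.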
KB-V1 MDR tox: KB-V1 MDR subline cytotoxicity. KB-V1 MDR cells viability, CellTiter-Glo, 72 h. Potency, µM (titrated, usually from 46.1 µM), most hits filed as cytotoxic. hit rate 3.4% among 400,000. AID 1347076; also: nearly all actives have a fitted effect of over 60% in size
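KB-V1 MDR subline cells in DMEM (phenol-red free, 10% FBS) exposed to compounds in qHTS concentration series for 72 h at 37 degrees C. Viability read by CellTiter-Glo luminescence; concentration-effect curves fitted after normalization and correction.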
DT40 TDP1 CPT: growth inhibition of DT40 Tdp1-/-;hTDP1 cells with camptothecin (screen for TDP1 inhibitors); chicken DT40 Tdp1-/-;hTDP1 cells + 20 nM CPT, ATP luminescence, 48 h; Potency, µM (titrated, usually from 46.2 µM), hits mostly inhibitors; hit rate 12% among 420,000; AID 686979; also: nearly all actives have a fitted effect of over 55% in size
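Chicken DT40 Tdp1-/- cells complemented with human TDP1, 400 cells/well, exposed to compounds plus 20 nM camptothecin for at least 48 h at 37 C; viability read as ATP content by CellTiter-Glo luminescence.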
A number is an active result; 0 = inactive; ? = inconclusive; - = no result shown; ! = not active in a repeat. Only some compounds are listed: those with a hit (about 19% of all), similar ones and a draw of the others. Calls follow the shape of the dose curve; as a rule, active = well fitted curve in the direction sought with a large enough effect; inconclusive = small, poorly fitted or top-dose-only effect, or another doubt; inactive = no such curve, though single readings can be large; an effect the other way counts as inactive or inconclusive.

SMILES | KB-3-1 cytotox | HT1080 IDH1KD tx | HT1080NT lethal | TDP1 cell noCPT | KB-V1 MDR tox | DT40 TDP1 CPT
CCCCN(C=O)c1c(CC)nc2c(OCC3CCCCC3)cccn12 | ? | 0 | ? | 9.2µM | 0 | 21µM
Cc1c(C#N)c(N=CN(C)C)c(C(=O)c2ccccc2)n1-c1ccc(Br)cc1 | 0 | 0 | 0 | ? | 0 | 18.4µM
C[n+]1c2n(c3ccccc31)N=C(c1ccc(Cl)cc1)CS2 | 5.8µM | ? | ? | 0.92µM | 0 | 1.2µM
Cc1ccc(NC(=O)C(=O)NCC(c2cccnc2)N2CCN(C)CC2)cc1F (stereo not given) | 0 | - | - | 0 | 0 | 0
N#CC(C#N)=C(Nc1ccc(F)cc1)SCc1cccc(F)c1 | 16µM | ? | ? | 2.6µM | ? | 2.6µM
CCOC(=O)CN1N=C(c2ccc(C)cc2)CCC1=O | 0 | 0 | 0 | 0 | 0 | 0
Cn1cc(/C=C/c2ccc3ccccc3n2)c2ccccc21 | ? | - | - | 10µM | 0 | 11.2µM
Cc1cccc(Cn2nc(-n3cccc3)c3c(C)cc(C)nc32)c1 | 0 | 0 | 0 | ? | 0 | ?
COc1ccc2c(c1)c1c(c(=O)n(-c3cccc(Cl)c3)c(=O)n1CC(=O)N1CCCC1)n2C | 0 | - | - | ? | ? | 23µM
CCC(C(=O)NCCc1ccc(SC)cc1)n1nc(C)c2sc3ccccc3c2c1=O (stereo not given) | 0 | - | - | 23µM | 0 | ?
FC(F)(F)c1cccc(NC(=S)Nc2cccc(NC(=S)Nc3cccc(C(F)(F)F)c3)n2)c1 | ? | 23.1µM | ? | 20.6µM | ? | 29.1µM
COc1ccc(-c2cn3nc(N4CCCC(C(=O)Nc5cccc(OC)c5)C4)sc3n2)cc1 (stereo not given) | 0 | - | - | 23.1µM | 0 | 20.6µM
O=C(C[C@H]1C(=O)N(C2CCCCC2)C[C@@H]1c1ccccc1)Nc1ccc(Br)cc1 | 0 | 0 | 0 | ? | ? | 0
Cc1cc(OC(C)C(=O)Nc2cccc(-c3nc4ccccc4o3)c2)cc(C)c1Cl (stereo not given) | 0 | - | - | 16µM | ? | ?
Cc1cc(=O)[nH]c(N/N=C/c2ccc(-c3ccc(F)cc3)o2)n1 | ? | 8.2µM | ? | 13µM | ? | 9.2µM
COCCNc1nc(SCC(=O)N2CCN(c3ccccc3)CC2)nc2ccccc12 | 0 | 0 | 0 | ? | 9.2µM | ?
Cn1c(=O)c(-c2cccs2)nc2cnc(N3CCOCC3)nc21 | - | - | - | 0 | - | 0
CC1(C)Cc2c(sc(NC(=O)C(=O)NCC3CCCO3)c2C(N)=O)CO1 (stereo not given) | 0 | 0 | 0 | 0 | 0 | 0
COc1cccc(Nc2sc(C(=O)c3ccc(Cl)cc3)c(N)c2C(=O)NCc2ccc(C)cc2)c1 | - | - | - | 4.6µM | - | 2.9µM
CNc1ccccc1C(C)(C)c1cc(-c2cc(C)cc(C)c2)no1 | 0 | ? | 0 | ? | 0 | ?
NC(=S)NN=Cc1nccc2c(C(F)(F)C(F)(F)C(F)(F)F)cccc12 | ? | ? | ? | 0.52µM | ? | 0.016µM
O=C(Cn1ccn(-c2ccc(F)cc2)c(=O)c1=O)Nc1ccccc1C(F)(F)F | - | - | - | 0 | - | 0
Clc1cccc(CN2C3=NCCCN3c3ccccc32)c1 | 0 | 0 | 0 | ? | ? | ?
O=C(O)CCSc1nc2ccccc2c(=O)[nH]1 | 0 | 0 | 0 | 0 | 0 | 0
CCN(CC)C(=O)c1[nH]cnc1C(=O)N[C@@H](CC(C)C)C(=O)OCc1ccccc1 | 0 | 0 | 0 | 0 | 0 | 0
SMILES | KB-3-1 cytotox | HT1080 IDH1KD tx | HT1080NT lethal | TDP1 cell noCPT | KB-V1 MDR tox | DT40 TDP1 CPT
COc1ccc(NC(=O)c2nnn(Cc3nc(-c4cc(Br)ccc4OC)oc3C)c2C)cc1 | 0 | - | - | 18.4µM | ? | 0
COc1ccc(N2CCN(S(=O)(=O)CCNC(=O)c3ccc(Br)o3)CC2)cc1 | 0 | 0 | 0 | 0 | 0 | 0
CCOC(=O)C(=CNc1ccc(-c2ccco2)c(Cl)c1)C(=O)OCC | 0 | 0 | 0 | 16µM | 0 | 21µM
Cc1ccc(C)c(NC(=S)N2CCC(NC(=O)C3CCCCC3)CC2)c1 | 0 | 0 | 0 | 0 | 0 | 0
Cc1cc(C)c2nc(C)cc(Nc3ccc(C(=O)N4CCOCC4)cc3)c2c1 | 0 | 0 | 0 | 0 | 0 | 0
O=C(Nc1ccc(OC(F)(F)F)cc1)c1cc(-c2ccc(Cl)cc2)on1 | 0 | - | - | 0 | 0 | 0
CC(C)Cn1c(=O)c(C(=O)NCc2ccc3c(c2)OCO3)c(O)c2ccccc21 | ? | 0 | 0 | ? | ? | 23µM
Cc1ccc(S(=O)(=O)N2CCCCC2)cc1NC(=O)CSc1nccn1C | 0 | 0 | 0 | 0 | 0 | 0
CCCCOc1ccc(C(=O)N(Cc2ccco2)C2CCS(=O)(=O)C2)cc1 (stereo not given) | 0 | 0 | 0 | 0 | 0 | ?
CCS(=O)(=O)Nc1cccc(C2=NN(S(=O)(=O)CC)C(c3cccs3)C2)c1 (stereo not given) | 0 | 0 | 0 | 0 | 0 | 0
O=C1/C(=C\c2cccc([N+](=O)[O-])c2O)SC(=S)N1Cc1ccccc1 | ? | 0 | 0 | 9.2µM | 0 | 18.4µM
CC1(C)Cc2c(c(N3CCOCC3)nc3sc(-c4ccc(C(=O)O)o4)c(N)c23)CO1 | ? | 0 | 0 | ? | ? | 0
COc1cccc(N(C(=O)c2ccco2)c2nc(-c3sc(NC(=O)c4ccco4)nc3C)cs2)c1 | 5.8µM | 0 | 0 | 14.6µM | 0 | 14.6µM
CC(=O)N/C(=C/c1ccc2c(c1)OCO2)C(=O)NCCO | 0 | 0 | 0 | 0 | 0 | 0
CCOc1ccccc1NC(=O)C(OC(=O)c1ccccc1NS(=O)(=O)c1cccs1)c1ccccc1 (stereo not given) | 0 | 0 | 0 | ? | 0 | 0
C[C@H](c1ccccc1)N1C[C@H](COCc2ccccc2)Oc2cc(N3CCC[C@H]3CO)ccc2S1(=O)=O | 0 | 0 | 0 | ? | 0 | ?
COc1ccc(OC)c(/C=C/C(=O)Nc2cccc(S(=O)(=O)N3CCCC3)c2)c1 | 0 | 0 | 0 | 29µM | 0 | 23µM
Fc1ccc(NC(=S)NCc2cccnc2)cc1 | 0 | 0 | 0 | 0 | 0 | 0
COc1ccccc1N1CCN(C(=O)CSc2nc(-c3ccc(C(C)C)cc3)no2)CC1 | 0 | - | - | 6.5µM | 0 | 23µM
CCOC(=O)c1cc2c(=O)n3ccccc3nc2n(Cc2ccco2)c1=NC(=O)c1cc(C)cc(C)c1 | 0 | - | - | 1.2µM | 0 | 1.3µM
CCOC(=O)Nc1ccc2c(c1)Nc1ccccc1S2 | 0 | ? | ? | 21µM | ? | 23µM
